± gives the standard deviation.
Legend:
[1] = test system: MILI (PIWIL2) piRISC loaded with piRNA #1 (26 nt); test: pre-steady-state target cleavage rate (min^-1); guide: piRNA #1 5'p-UGAGGUAGUAGGUUGUAUAGUAUCCA; higher = faster piRNA-guided slicing of the target; conditions: auxiliary factor: 500 nM mouse GTSF1
Summary of the method: (§1)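 Cleave-'n-Seq: 1 nM active affinity-purified piRISC with one synthetic guide and 0.1 nM transcribed, DNA-blocked target RNA library were mixed, with or without 500 nM GTSF1 partner protein, in HEPES–potassium acetate buffer at 33 °C for 0–8 or 0–960 min. Uncleaved targets were sequenced and normalised to depth and to weakly complementary targets, three trials were pooled, and k3 was capped at 0.0001 min^-1. The pre-steady-state cleavage rate was fitted […].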

[2] = test system: EfPiwi piRISC loaded with piRNA #1 (26 nt); test: pre-steady-state target cleavage rate (min^-1); auxiliary factor: 500 nM Ephydatia muelleri Gtsf1; guide: piRNA #1 5'p-UGAGGUAGUAGGUUGUAUAGUAUCCA; MIWI and MILI are mouse PIWI proteins and EfPiwi is from a freshwater sponge; tags in brackets are library labels; higher = faster piRNA-guided slicing of the target
Summary of the method: as §1

Sequence	pre-steady-state target cleavage rate [1]	pre-steady-state target cleavage rate [2]
GGAGAGGAUACUAUUCAACCUACUACCUGA	0.0595 ± 0.0098	0.00319 ± 0.0018
GGAGACCUAUCUAUACAACCUACUACCUCU [g2:g20:cont:t1U]	0.0927 ± 0.011	0.993 ± 0.45
GGAGAGGAUACUAUACAACCUACUACCGUCA	0.0203 ± 0.0064	0.00833 ± 0.0032
GGAGACCAUACUAUACACCCUACUACCUCA	0.0841 ± 0.016	0.00656 ± 0.0021
GGAGUGGAUCUAUACAACCUACUACCUCA	0.155 ± 0.011	0.0612 ± 0.029
GGAGACCUAUCAUAUACAACCUACUACCUCA	0.0423 ± 0.0085	0.0103 ± 0.0048
GGAGUGGAUACUAUAUAACCUACUACCUCA	0.191 ± 0.0088	0.117 ± 0.045
GGAGUGGAUACUAUAGAAGCUACUACCUCA	0.19 ± 0.011	0.00277 ± 0.0019
GGAGUGGUACUAUACAACCUACUACCUCA	0.148 ± 0.0098	0.00812 ± 0.0044
GGAGUGGAUACUUUACUACCUACUACCUCA	0.16 ± 0.01	0.00437 ± 0.0036
GGAGUGGAUACUAUACAAGCUUCUACCUCA	0.0391 ± 0.0037	0.00507 ± 0.0021
GGAGACCAUAGUAUACAACCUACUACCUCA	0.118 ± 0.012	0.022 ± 0.0084
GGAGACGAUUCUAUACAAGCUACUACCUCA	0.239 ± 0.01	0.00369 ± 0.003
GGAGACCUAUGAAUACAACCUACAUACCUCA	0.00848 ± 0.0021	< 0.0001
GGAGACGAUACUAUACAACCUACUACUUCA	0.162 ± 0.013	0.00983 ± 0.0039
GGAGAGGAUACUAUACUACCAACUACCUCA	0.00796 ± 0.0017	0.00357 ± 0.0021
GGAGAGGAUACAAUACUACCUACUACCUCA	0.154 ± 0.013	0.00424 ± 0.0028
GGAGAGCUAACUAUACAACCUACUACCUCA	0.137 ± 0.018	0.00909 ± 0.0042
GGAGACCAUACUAUACAACCUACAUACCUCA	0.146 ± 0.018	0.00306 ± 0.0029
GGAGAGGAUACUAUUCAACGUACUACCUCA	0.0162 ± 0.0029	0.00415 ± 0.0012

Sequence	pre-steady-state target cleavage rate [1]	pre-steady-state target cleavage rate [2]
GGAGACCAUACUAUACAACCUACAUCCUCA	0.1 ± 0.014	0.00325 ± 0.0028
GGAGACCAUAACUAUACAACCUACUACCUCA	0.135 ± 0.0094	0.138 ± 0.043
GGAGACCAUACUAUACAACCUACCUACCUCA	0.129 ± 0.017	0.00424 ± 0.0022
GGAGACCUUGCUAUACAACCUACUACCUCA	0.114 ± 0.022	0.00436 ± 0.004
GGAGUGGAUACUAUACAACCUACUACCUCCA	0.223 ± 0.011	0.274 ± 0.077
GGAGACGAUACUAUACCACCUACUACCUCA	0.168 ± 0.015	0.0106 ± 0.0037
GGAGAGCAUACUAUACAACCUUCUACCUCA	0.0105 ± 0.0032	0.00445 ± 0.0027
GGAGAGGAUACUUUACAUCCUACUACCUCA	0.253 ± 0.016	0.00455 ± 0.0027
GGAGAGGAUACUAUUCAACCUUCUACCUCA	0.00949 ± 0.0023	0.0031 ± 0.0028
GGAGACGAUACUAUAGUACCUACUACCUCA	0.193 ± 0.013	0.00438 ± 0.0021
GGAGAGGAUACUAUACAAGCUACAACCUCA	0.0872 ± 0.017	0.00258 ± 0.0015
GGAGUGGAUACUAUACAACCUACUACCCUCA	0.104 ± 0.013	0.00587 ± 0.002
GGAGACGAAUGUAUACAACCUACUACCUCA	0.124 ± 0.011	0.00736 ± 0.0043
GGAGACCAUACUAUACUACCUACUACCUCA	0.158 ± 0.017	0.00859 ± 0.0036
GGAGACCUUACUUUACAACCUAGUACCUCA	0.047 ± 0.011	0.00395 ± 0.0033
GGAGACCUUACAUUACAACCUACUACCUCA	0.0294 ± 0.0055	0.00334 ± 0.0033
GGAGACCUAUGAUUACAACCUACUACCUCU [g2:g17:cont:t1U]	0.00674 ± 0.0025	0.732 ± 0.29
GGAGACCAUACUAUACAACGUACUACCACA	0.0309 ± 0.0064	0.00321 ± 0.0029
GGAGAGGAUACUAUUCAACCUACUACCACA	0.169 ± 0.017	0.00331 ± 0.0019
GGAGACGAUAGUUUACAACCUACUACCUCA	0.129 ± 0.01	0.0165 ± 0.0088

Sequence	pre-steady-state target cleavage rate [1]	pre-steady-state target cleavage rate [2]
GGAGUGGAUAGUAUACAAGCUACUACCUCA	0.0697 ± 0.01	0.00224 ± 0.0021
GGAGACCUUACUAUACAACGUACUACCUCA	0.0177 ± 0.0026	0.00318 ± 0.0019
GGAGACGAAACUAUACAACCUACUACCACA	0.219 ± 0.031	0.00352 ± 0.0032
GGAGUGGAAACUAUACAACCUACUACCACA	0.129 ± 0.018	0.00336 ± 0.0029
GGAGACGAUACUAUACAAGCUACUAGCUCA	0.0998 ± 0.024	0.00375 ± 0.0019
GGAGACCAUACAAUACAUCCUACUACCUCA	0.209 ± 0.025	0.00484 ± 0.003
GGAGACCAUUCUAUACAACCUACUACCUGA	0.0973 ± 0.016	0.00652 ± 0.0034
GGAGAGGAUACUAUACAACCUACAACCUCA	0.111 ± 0.015	0.00428 ± 0.0019
GGAGACCUUACUAUACAACCUACUACUUCA	0.116 ± 0.016	0.0046 ± 0.003
GGAGUGGAUACUACACAACCUACUACCUCA	0.175 ± 0.011	0.082 ± 0.029
GGAGACCAUACUAUAGAACCUACUACGUCA	0.0697 ± 0.013	0.00374 ± 0.0034
GGAGACCUAACUAUACAAGCUACUACCUGA	0.235 ± 0.043	0.00345 ± 0.003
GGAGACCAAACUAUACAACCUACUAGCUCA	0.0778 ± 0.029	0.00453 ± 0.0034
GGAGAGGAUACUAUACAAACCUACUACCUCA	0.00683 ± 0.0028	0.0671 ± 0.028
GGAGACCUAUCUAUACAACCUACUACCUCA [g2:g20:cont:t1A]	0.11 ± 0.018	0.0119 ± 0.0046
GGAGACGAUGCUAUACAACCUACUACCUCA	0.194 ± 0.021	0.00734 ± 0.0042
GGAGACGAUACUAUACAACCUACUAGCUCA	0.11 ± 0.019	0.00381 ± 0.0011
GGAGACCAAACUAAACAACCUACUACCUCA	0.104 ± 0.027	0.00793 ± 0.0036
GGAGACCGUACUAUACAACCUACUACCUCA	0.157 ± 0.021	0.156 ± 0.049
GGAGACGAUACAAUACAUCCUACUACCUCA	0.312 ± 0.016	0.00286 ± 0.0019

Source: the supplement of paper PMC10338343
